# USP1 inh = inhibitors of human USP1/UAF1 deubiquitinase; actives 0.23% (n = 390,000); recombinant USP1/UAF1, Ub-Rhodamine cleavage fluorescence; Potency, µM (series often up to 57.1 µM), inactives show top-dose activity change, negative = inhibition, hits mostly inhibitors; note: potency is the fitted concentration of half-maximal effect; % is set by controls: 0 for no effect and ±100 for the full control effect; nearly all actives have a fitted effect of over 60% in size
# Target sequence (O94782 whole entry, looked up): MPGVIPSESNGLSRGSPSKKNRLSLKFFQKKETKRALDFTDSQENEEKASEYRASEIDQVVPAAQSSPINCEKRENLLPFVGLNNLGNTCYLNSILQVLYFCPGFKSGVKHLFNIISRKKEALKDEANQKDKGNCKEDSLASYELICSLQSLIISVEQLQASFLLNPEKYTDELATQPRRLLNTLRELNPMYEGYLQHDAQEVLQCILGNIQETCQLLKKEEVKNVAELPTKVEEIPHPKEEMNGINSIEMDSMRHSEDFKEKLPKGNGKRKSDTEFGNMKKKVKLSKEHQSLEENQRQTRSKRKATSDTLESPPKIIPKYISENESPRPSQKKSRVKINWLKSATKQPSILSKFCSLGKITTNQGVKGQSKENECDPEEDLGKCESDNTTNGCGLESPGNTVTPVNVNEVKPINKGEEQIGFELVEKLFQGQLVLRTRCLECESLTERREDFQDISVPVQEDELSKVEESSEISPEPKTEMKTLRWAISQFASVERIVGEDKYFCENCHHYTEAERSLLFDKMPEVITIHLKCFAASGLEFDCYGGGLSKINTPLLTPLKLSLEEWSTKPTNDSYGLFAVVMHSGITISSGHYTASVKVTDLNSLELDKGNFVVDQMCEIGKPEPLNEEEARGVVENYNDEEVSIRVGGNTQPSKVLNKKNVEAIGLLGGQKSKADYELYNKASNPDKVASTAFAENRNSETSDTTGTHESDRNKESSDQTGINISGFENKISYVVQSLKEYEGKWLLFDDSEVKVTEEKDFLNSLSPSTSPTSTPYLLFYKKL
#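 1 nM enzyme complex + cpd, 15 min RT; start with Ub-Rho 150nM final; kinetic fluorescence ex 480/em 540, 6 reads q60 s. Buffer 50mM HEPES pH 7.8, 0.5mM EDTA, 0.1 mg/ml BSA, 1mM TCEP, 0.01% Tween-20.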
# USP2a block = USP2a (human) protease inhibition. O75604. USP2 core, Ub-CHOP2 coupled fluorogenic reporter, 485/531. Potency, µM (series often up to 38.3 µM), for the others: at the highest dose activity change, negative = inhibition, hits mostly inhibitors. actives 0.01% (n = 330,000);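 note: potency is the fitted concentration of half-maximal effect; plate controls were DMSO wells for no effect and full inhibition by NEM control for full effect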
#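 Deubiquitinase activity read as fluorescence (485/531 nm) after Ub-CHOP2 cleavage activates the enterokinase reporter on its substrate; USP2 core 10nM, Ub-CHOP2 and substrate 25nM each, 30min compound preincubation then 60min RT; data normalized to NEM, curves fitted.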
# ATXN viability = cell viability loss in ATXN counter-screen; Potency, µM (top dose mostly 56.7 µM), most hits filed as cytotoxic; actives 0.49% (n = 400,000); S2 cells (HEK-293 line with an ATXN2-luciferase reporter) viability, CellTiter-Fluor protease fluorescence, 24 h; note: potency is the fitted concentration of half-maximal effect; nearly all actives have a fitted effect of over 40% in size
# ATXN2 expr inh = reduces ATXN2 reporter expression in HEK-293 cells; HEK-293 ATXN2-luciferase reporter, luminescence, 24 h; Potency, µM (highest dose often 57 µM), for inactives: top-dose activity change, negative = inhibition, hits mostly inhibitors; actives 0.72% (n = 360,000); note: potency is the fitted concentration of half-maximal effect; % is set by controls: 0 for no effect and ±100 for the full control effect; nearly all actives have a fitted effect of over 55% in size
#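 ATXN2-luciferase reporter cells (luciferase flanked by upstream and downstream ATXN2 gene portions) were treated 24 h at 37 °C with compounds at up to 57 uM. SteadyGlo luminescence gave expression; GF-AFC fluorescence gave viability.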
# IL-1B inflam inh = blocks inflammasome-driven IL-1 beta release | activity change, % at 57.5 µM | actives 4.7% (n = 360,000) | THP-1 LPS/ATP IL-1B secretion, AlphaLISA, 16 h; stronger effect = lower value | AID 743279; in the data active = activity change below about -50%; inconclusive = mostly about -30% to -49%; note: % is set by controls: 0 for no effect and ±100 for the full control effect
#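 THP-1 cells pretreated 1 hr with compounds (up to 57.5 uM final), then stimulated with LPS (250 ng/mL final) plus ATP (1.25 mM final); secreted IL-1B measured by AlphaLISA after 16 hr, decreased signal indicating inhibition.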
# The depositor's hits bear a star; i = inactive; ? = inconclusive; · = no result shown; + = active, no number; ! = not active in a repeat; [ ] = another dose, or the depositor's remark. Most compounds without a hit are left out; they make up all but 4.8% or so of the library. Unless noted, calls come from the whole dose curve; as a rule, active = well fitted curve in the direction sought with a large enough effect; inconclusive = small, poorly fitted or top-dose-only effect, or another doubt; inactive = no such curve, though single readings can be large; an effect the other way counts as inactive or inconclusive.
SMILES,USP1 inh,USP2a block,ATXN viability,ATXN2 expr inh,IL-1B inflam inh
CN(C)c1ncnc2c1ccn2C1OC(CO)C(O)C1O (stereo not drawn),1.6%,·,i,0.6%,-29.4
COc1ccc(C(=O)Nc2ccc3c(c2)OCCO3)cc1,0.1%,-0.5%,i,0.0%,-15.0
CCc1ccc(OC)c(S(=O)(=O)Nc2ccc(Cc3ccncc3)cc2)c1,-13.0%,-2.4%,i,-31.7%,-76.1*
Cc1onc(-c2ccccc2)c1CNC(=O)Nc1cccc(Cl)c1,-8.8%,-0.1%,i,-31.5%,-65.9*
CC(C)NC(=O)c1ccc(C=O)cc1,·,·,i,4.9%,·
CNC(=S)N/N=C/c1cn(CCOc2cccc(OC)c2)c2ccccc12,-22.4%,-2.0%,?,-1.7%,-7.9
Cc1cccc2sc(N(CCCN(C)C)C(=O)c3ccc(S(=O)(=O)N4CCc5ccccc5C4)cc3)nc12,-8.2%,-1.3%,?,-27.6%,?
CCN(CC)C(=O)Oc1ccc2c(=O)c(-c3ccccc3)coc2c1,-16.0%,2.3%,i,-9.1%,-54.0*
O=[N+]([O-])c1ccc(N(CC2CO2)S(=O)(=O)c2ccccc2)cc1 (stereo not drawn),-6.0%,-0.1%,i,15.7%,-72.5*
Cc1ccc(S(=O)(=O)c2nc(S(C)(=O)=O)sc2N2CCC(C)CC2)cc1,-31.8%,0.3%,i,-6.5%,-83.7*
CCN(Cc1ccccc1)C1CCN(Cc2ccc(SC)cc2)CC1,-19.1%,-3.4%,?,-29.9%,-72.2*
Cc1csc(N/N=C/c2ccccn2)n1,-17.3%,-1.1%,·,14.1µM*,-99.8*
CSCCC(NC(=O)c1cccc(C)c1)C(=O)NNC(=O)c1cccs1 (stereo not drawn),-10.5%,5.7%,i,·,-0.1
O=c1c2c(-c3ccccc3)csc2nc2c3ccccc3c(NCCN3CCOCC3)nn12,-11.2%,-14.5%,·,?,-101.3*
COc1ccc(Nc2cc(C(=O)NCCCN(C)Cc3ccccc3)c3ccccc3n2)cc1,-3.7%,·,·,·,·
Cn1c(=O)c(=O)n(C)c2cc(N3CCOCC3)c(NS(=O)(=O)c3ccc(Br)cc3)cc21,-11.8%,3.9%,i,-21.6%,-69.4*
O=C(NCC1CCC2(CCN(Cc3cc4ccccc4o3)CC2)O1)c1ccccc1 (stereo not drawn),·,·,i,·,·
C[n+]1c2n(c3ccccc31)N=C(c1ccc(Br)cc1)CS2,-13.3%,-1.5%,?,?,-88.8*
CCCCN(CC)CCCNC(=O)c1cc2c(=O)n(CC)c3ccccc3c2s1,-8.3%,4.1%,?,?,-76.7*
CC(=O)Nc1cccc(-c2csc(C(O)c3ccc(F)cc3)n2)c1 (stereo not drawn),·,·,i,2.5%,62.2
NNc1nc(-c2ccccc2)cc(-c2ccc(Br)cc2)n1,-12.3%,3.9%,i,?,-55.7*
Cc1cc(OCC(=O)NCC(c2cccs2)N2CCOCC2)ccc1C(C)C (stereo not drawn),-14.9%,-0.7%,i,-21.8%,-57.3*
CCOc1cccc(CNCCO)c1OCc1ccc(Cl)cc1,5.8%,2.3%,i,-16.9%,-54.7*
Cc1cc2c(c(=O)n1-c1ccccc1)C1O[C@](c3ccsc3)(Cc3cc(C#N)ccc31)O2,·,-0.1%[7.66 µM],·,·,·
Cc1cccc(CC(Cc2nc3ccccc3[nH]2)c2nc3ccccc3[nH]2)c1 (stereo not drawn),-1.7%,-0.5%,?,?,-75.5*
SMILES,USP1 inh,USP2a block,ATXN viability,ATXN2 expr inh,IL-1B inflam inh
O=C(/C=C/c1ccc(-c2ccccc2[N+](=O)[O-])o1)c1ccc(Br)cc1,-19.4%,5.8%,i,?,-65.9*
C=CCN1C(=O)/C(=C2/Sc3ccccc3N2CC)SC1=S,2.7%,-2.9%,?,-14.0%,32.0
COc1ccc(-c2nc3ccc(C)cn3c2NCc2ccccc2)cc1SC1CCCCC1,?,0.4%,15.8µM*,-9.1%,0.0
CC(C)c1c(C(=O)NCC(C)(C)N2CCOCC2)cnn1-c1nccc(-c2ccccc2F)n1,·,·,i,·,·
CC(C)(CNC(=O)c1cccc(NS(=O)(=O)c2ccc(Br)cc2)c1)N1CCOCC1,-15.8%,-2.4%,i,-1.5%,24.7
CCc1cccc(NC(=O)CCS(=O)(=O)c2cc3c4c(c2)CCN4C(=O)CC3)c1,-22.1%,·,i,-1.3%,·
NS(=O)(=O)c1ccc(CNC(=S)NCc2ccc(F)cc2)cc1,-3.1%,-0.8%,i,1.9%,+
CC(Nc1oc(-c2ccc(COc3ccccc3)o2)nc1C#N)c1ccccc1 (stereo not drawn),-33.1%,·,?,?,·
CN1CCC2(CC1)C1CN(C)CC=C1C(C#N)=C(N)C2(C#N)C#N (stereo not drawn),28.2µM*!,?,?,-7.0%,3.5
O=C(c1ccc(Sc2cccc(Cl)c2)c([N+](=O)[O-])c1)N1CCN(c2ccccn2)CC1,-14.6%,15.9%,i,·,-123.9*
CN1CCN(Cc2cccc(Oc3ccccc3)c2)CC1,-4.3%,-2.0%,i,2.8%,-53.1*
COc1ccc(CN2CCCC(c3nc(C)ncc3-c3ccc(F)cc3)C2)c(OC)c1OC (stereo not drawn),·,·,i,·,·
S=C(NN=Cc1ccccn1)N(Cc1ccccn1)Cc1ccccn1,-9.8%,·,?,7.94µM*,58.7
Cc1cccc(C(=O)NCc2nc(-c3cccc(NC(=O)C4CCCN(C)C4)c3)oc2C)n1 (stereo not drawn),·,·,i,·,·
Cc1ccc(C(C)C)c(OCC(=O)NNC(=O)Cn2[nH]c(=O)c3ccccc3c2=O)c1,-9.1%,0.4%,i,·,20.2
O=C(Nc1nc(-c2ccccc2)cs1)c1cccs1,-14.4%,-5.9%,i,62.3%,-72.2*
CCn1c(N2CCN(CC(=O)c3c(C)n(C)c4ccc(OC)cc34)CC2)nc2c1c(=O)[nH]c(=O)n2C,-2.6%,6.3%,i,23.9%,·
Cc1[nH]c2ccccc2c1C(=O)CN1CCN(C/C=C/c2ccccc2)CC1,-19.6%,-1.0%,i,-26.3%,?
CC(=O)N1CCN(c2ccc(OCc3nn(C)c(C)c3-c3cccc4c(CCCOc5cccc6ccccc56)c(C(=O)O)n(Cc5cccnc5)c34)cc2)CC1,·,·,·,140.2%,·
CCC(C)NC(=O)CSCc1nc(-c2ccc(C)cc2)oc1C (stereo not drawn),-0.9%,·,·,·,·
CC(C)c1ccc(Cn2ccc3c4c(N)nc(NC5CC5)nc4ccc32)cc1,·,·,·,24.3µM*,·
COC(=O)[C@@]12OC[C@]34[C@H]([C@@H](O)[C@@H]1O)[C@@]1(C)C(=O)C(O[C@@H]5OC(CO)[C@@H](O)[C@@H](O)[C@@H]5O)=C[C@@H](C)[C@@H]1C[C@H]3OC(=O)[C@H](OC(=O)/C=C(\C)C(C)(C)OC(C)=O)[C@@H]24 (stereo partly drawn),-8.0%,0.3%,?,?,-56.0*
